# From PubChem BioAssay
# In the library only some 2.3% were active in any assay of this set; here they are far more common.
# HTR2A ag = mouse HTR2A agonism via beta-arrestin recruitment; P35363; CHO-K1 mHTR2A beta-arrestin complementation, luminescence; percent of 30 µM serotonin response; activation, % at 7.6 µM; 360,000 tested, 0.66% active; AID 624169;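 active = activation above a run cutoff, the mean activation of all tested compounds plus 3 SD, cut at about 14% in these data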;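 also: 0% = plate median of compound wells and 100% = 30 µM serotonin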
# B2AR ag = human beta-2 adrenergic receptor agonism by FAP; Am2.2-beta2AR cells, FAP receptor internalization, flow cytometry; 340,000 tested, 0.43% active; P07550; response, % (test concentration not listed);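 active = response above a set limit, near 3 SD of response in nonfluorescent compounds, cut at about 42% in these data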
# Target sequence (P07550 whole entry, looked up): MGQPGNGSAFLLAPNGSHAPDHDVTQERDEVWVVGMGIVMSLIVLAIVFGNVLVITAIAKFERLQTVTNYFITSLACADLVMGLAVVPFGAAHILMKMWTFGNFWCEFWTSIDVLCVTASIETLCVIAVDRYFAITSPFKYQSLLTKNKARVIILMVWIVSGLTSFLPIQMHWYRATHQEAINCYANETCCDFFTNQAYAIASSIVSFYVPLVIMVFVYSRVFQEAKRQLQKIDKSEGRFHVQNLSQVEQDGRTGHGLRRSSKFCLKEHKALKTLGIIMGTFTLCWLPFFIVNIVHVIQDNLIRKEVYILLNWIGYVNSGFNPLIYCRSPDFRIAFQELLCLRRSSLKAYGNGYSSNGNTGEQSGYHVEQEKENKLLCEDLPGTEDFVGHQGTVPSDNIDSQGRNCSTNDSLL
# Granule exo inh = blocks lytic granule exocytosis | inhibition, % at 10 µM | 360,000 tested, 0.66% active | TALL-104 LAMP-1 surface exposure, flow cytometry; cells stimulated with thapsigargin and PMA;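 active = inhibition above about 55%, limit read from the data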
# ABHD5 PLIN5 PPI = blocks binding of human ABHD5 to perilipin-5; Split G. princeps luciferase complementation, luminescence, 4 h; 360,000 tested, 0.78% active; inhibition, % at 4 µM; AID 602281;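 active = inhibition above the mean inhibition across every tested compound plus 3 SD, cut at about 22% in these data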;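 also: 0% = DMSO only wells and the 100% control is not disclosed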
# NTR1 ag = NTR1 (human) agonism; activation, % at 20 µM; NTR1-U2OS beta-arrestin-GFP spot imaging, agonist mode; AID 493036; P30989; 330,000 tested, 0.17% active;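 active = activation at or above 40% of the spot to cytoplasm intensity ratio, with at least 20 cells analyzed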;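 also: 0% = DMSO without peptide and 100% = 100 nM NTR1 peptide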
# OPRM1 ag = counter-screen for mouse HTR2A agonists: human mu opioid receptor agonists; shares compounds with HTR2A ag; U2OS OPRM1 beta-arrestin PathHunter, luminescence; DMSO 0%, DAMGO 9.3 µM 100%; activation, % at 9.3 µM; 2,300 tested, 5.3% active;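 active = mean activation above the mean of DMSO-only wells plus 3 SD, cut at about 0.5% in these data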
# HTR2A ag conf = confirmation of mouse HTR2A serotonin receptor agonists. CHO-K1 PathHunter beta-arrestin recruitment, luminescence; DMSO 0%, 30 µM serotonin 100%. activation, % at 7.6 µM. AID 624381. shares compounds with HTR2A ag. 2,300 tested, 19% active;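 active = mean activation across triplicates above the hit threshold derived in the original primary screen, cut at about 15% in these data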
# * hit, by the source's call; . = not tested or not shown.
SMILES,HTR2A ag,B2AR ag,Granule exo inh,ABHD5 PLIN5 PPI,NTR1 ag,OPRM1 ag,HTR2A ag conf
CCOc1ccc(N2C(=O)CC(NCCc3c[nH]c4ccccc34)C2=O)cc1 (configuration not stated),18.9*,-3.2,3.3,11.1,-1.3,-0.4,-1.8
COc1cc(OC)cc(C(=O)NCC(=O)N2CCC(C)CC2)c1,27.8*,-0.5,-4.4,-5.0,0.3,-0.4,2.8
COc1cccc(N2CCN(c3ncnc4c3cnn4-c3ccc(C)cc3C)CC2)c1,15.0*,40.0,6.2,-2.9,21.7,3.0*,10.4
Cc1onc(-c2ccccc2)c1C(=O)OCCOc1ccc([N+](=O)[O-])cc1[N+](=O)[O-],-4.3,1.5,38.0,-1.4,2.2,.,.
CN1C[C@@H]2[C@@H]3C(=O)N(C)C(=O)[C@@H]3[C@](C)(C1=O)N2C(=O)c1ccc(C(C)(C)C)cc1,-2.3,-1.2,-6.4,0.9,.,.,.
O=C(C[C@H]1CC[C@@H](NC(=O)C2CC2)[C@@H](CO)O1)NCc1ccccc1Cl,-3.0,.,-7.0,-10.8,.,.,.
CCOc1ccc(CCNC(=O)c2cc(=O)[nH]c3ccc(S(=O)(=O)N(CC)CC)cc23)cc1OCC,16.9*,12.4,38.9,6.4,-0.2,-0.5,0.4
O=C(COc1ccccc1)Nc1nnc(-c2ccc(F)cc2)o1,16.8*,5.1,4.2,-3.3,0.0,-0.6,2.5
COc1ccc(OC)c(Nc2cc(C)c3ccccc3n2)c1,-4.6,-5.0,-13.4,-0.5,4.9,.,.
COC(=O)C(CCSC)NC(=O)Cn1ncc2c(=O)oc3ccccc3c21 (configuration not stated),22.6*,7.6,11.9,-4.7,0.3,-0.6,0.2
Cc1ccc(NC2CNC(=O)NC2=O)cc1C (configuration not stated),1.8,-8.2,-4.3,-3.1,.,.,.
O=C(c1ccco1)N1CCN(c2nc3ccsc3c(=O)s2)CC1,42.0*,-9.9,0.8,0.5,10.7,-0.7,9.4
COc1cc(N=c2ssnc2Cl)cc(OC)c1,3.1,30.2,-1.1,-2.4,2.6,.,.
COc1cccc(-c2cc(N3CCN(C(=O)c4ccoc4)CC3)n3nc(-c4cccc(Cl)c4)cc3n2)c1,16.3*,.,-3.6,-4.1,.,-0.7,-0.9
CCS(=O)(=O)c1nc(S(=O)(=O)c2ccc(C)cc2)c(N2CCCCCC2)s1,14.7*,.,1.4,-5.2,.,-0.7,-4.3
CC(C)(C)c1ccc(C(=O)N2CCN(c3nc4ccccc4o3)CC2)cc1,17.2*,-5.0,-0.1,-7.6,1.7,-0.5,-0.8
CC(C(=O)Nc1sc2c(c1C#N)CCCCC2)N1C(=O)c2ccccc2C1=O (configuration not stated),24.7*,-6.1,3.6,5.8,2.2,-0.5,-0.7
COc1cccc(-c2cnc3c(NC=O)cc(-c4cccc(NC(C)=O)c4)cn23)c1,4.9,.,2.9,-2.9,.,.,.
CCOC(=O)c1ccc(NC(=O)C(=O)NCC2(c3ccc(OC)cc3)CCOCC2)cc1,4.0,1.0,-4.0,-0.2,1.0,.,.
Cc1cc(Cl)ccc1NC(=O)CN(C)C1=NS(=O)(=O)c2ccccc21,14.8*,1.1,0.3,3.5,-0.5,0.2,0.6
CCc1cc(C(=O)N2CCCC(CNC(=O)c3ccc(-c4ccccc4)cc3)C2)no1 (configuration not stated),-2.2,-2.1,-1.8,9.2,-0.7,.,.
CC(=O)NC(Cc1ccccc1)C(=O)NC1CCN(C(=O)c2cnccn2)CC1 (configuration not stated),19.4*,0.3,-0.7,3.7,-0.8,-0.4,-2.1
O=C1N/C(=N/O)S/C1=C\c1ccccc1-n1cccn1,16.2*,0.9,0.0,-4.0,2.5,-0.4,0.1
CCOC(=O)c1[nH]c2ccccc2c1NC(=O)Nc1ccc(OC)cc1,25.0*,-0.4,-1.7,4.5,1.2,-0.3,0.0
CC(C)(C)OC(=O)NCCCCCc1cn([C@@H](CO)C(=O)NCCCCCCCCCCC(=O)N2CCN(C(=O)OC(C)(C)C)CC2)nn1,14.9*,24.9,-4.2,14.4,82.3*,-0.1,18.9*
SMILES,HTR2A ag,B2AR ag,Granule exo inh,ABHD5 PLIN5 PPI,NTR1 ag,OPRM1 ag,HTR2A ag conf
CCOC(=O)c1c(-c2ccc(C)o2)csc1N,-2.0,0.4,3.9,0.7,1.7,.,.
O=C(C[n+]1ccccc1)N1CCCc2ccccc21,19.9*,3.5,-2.6,-2.2,1.0,-0.5,1.7
O=C(NCC(=O)N1CCCCCCC1)c1cccc([N+](=O)[O-])c1,14.6*,2.3,1.7,2.8,2.8,-0.6,-1.1
FC(F)(F)c1cc(-c2ccccc2)nc(N2CCCCCC2)n1,-3.4,2.9,0.6,1.3,1.9,.,.
O=C(O)C1(c2ccccc2)CCN(S(=O)(=O)c2ccccc2)CC1,1.0,22.3,-18.9,7.1,-0.8,.,.
Cn1c(N)c(C(=O)COC(=O)Cc2ccc(Cl)cc2Cl)c(=O)n(C)c1=O,-8.4,-13.0,2.2,-3.4,2.7,.,.
O=C(Nc1ccc(Cl)cc1F)c1ccc2c(c1)C(=O)N(Cc1ccncc1)C2=O,19.4*,.,-1.2,2.4,0.1,-0.4,-6.4
Cc1ccc(-c2csc(NC(=O)c3cccc(C)c3)c2C(=O)O)cc1,14.9*,9.3,11.6,-6.0,1.3,-0.5,-1.8
CCOC(=O)C1=CN(Cc2ccc(OC)cc2)C=C(C(=O)OCC)C1c1cccs1,16.3*,1.0,-1.7,5.0,1.7,-0.5,6.7
Cc1cccc(CN2CCN(c3ncccn3)CC2)c1,37.1*,-0.2,-5.0,0.1,0.2,-0.6,92.9*
CCOC(=O)c1cccnc1SCC(=O)Nc1ccc(C)cc1,16.2*,7.0,-2.8,-0.8,0.0,-0.6,-4.2
CC(C)Cn1c(N)c(C=O)c(=O)[nH]c1=O,1.2,10.2,-1.6,1.6,5.2,.,.
O=C(CN1C(=O)NC2(CCCCC2)C1=O)Oc1ccc2ccc(=O)oc2c1,-7.5,-2.2,-8.2,-4.7,4.9,.,.
O=C(O)C1(Nc2ccc(Br)cc2)CCCC1,5.6,-0.5,-0.3,1.1,.,.,.
COc1ccc(NC(=O)c2cc([N+](=O)[O-])ccc2O)cc1,14.9*,9.5,-1.4,4.5,3.6,-0.5,-3.2
COc1ccc(OC)c(S(=O)(=O)N(C)CC(=O)Nc2ccccc2OC)c1,15.9*,6.7,-4.8,-8.8,-0.3,-0.6,-4.7
CCc1cccc(CC)c1NC(=O)COC(=O)C1(C)CC1(Cl)Cl (configuration not stated),16.7*,7.1,-0.6,1.6,0.6,-0.6,-3.9
COc1cc(C(=O)Nc2cccc(-c3nncn3C)c2)cc(OC)c1OC,15.2*,12.7,2.3,1.8,0.2,-0.6,-3.6
O=C(NCCc1ccc(C(F)(F)F)cc1)C1CCC(=O)N(CCc2cccc(F)c2)C1 (configuration not stated),-3.0,1.7,-3.9,3.0,-0.7,.,.
CCOC(=O)C1=CC[C@@H](c2ccccc2C(F)(F)F)N(S(=O)(=O)c2ccc(C)cc2)[C@H]1c1ccc(C#N)cc1,17.5*,.,0.0,0.6,.,-0.5,-3.0
O=C1NC[C@@H](CCCCN2C[C@H](Cc3ccccc3)N(Cc3ccccc3)C(=O)C2=O)N(Cc2ccccc2)C1=O,-0.3,.,-9.8,14.8,.,.,.
CC(C)CN(C(=O)CSc1nncn1-c1ccccc1)c1c(N)n(CC(C)C)c(=O)[nH]c1=O,15.7*,-5.3,-3.2,4.3,0.7,-0.6,0.0
CCc1ccc(C(=O)C(C)OC(=O)Cn2cnc3c2c(=O)n(C)c(=O)n3C)cc1 (configuration not stated),17.0*,-10.9,-2.3,6.3,0.2,-0.6,-1.5
